# Bioassay records as filed in PubChem BioAssay.
# Shown is part of a subset that was picked to be rich in hits.
# Ub-GFP proteasome: proteasome inhibitors stabilizing ubiquitin-GFP reporter. 67,000 tested, under 10 active. Ubiquitin-GFP reporter cells, proteasome inhibition, GFP fluorescence; response scale: untreated = 0%, 10 µM MG-132 = 100%. AID 526. Potency, µM (top dose mostly 45.9 µM), without a hit: at the top dose activation (GFP accumulation), usual class: activators; active = well fitted activation curve with a large enough effect, not every such curve was filed as active; inconclusive = small, poorly fitted or top-dose-only effect, or another doubt; inactive = no such curve, though single readings can be large or run the other way; also: potency is read from the fitted curve at half-maximal effect
#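 GFP accumulation read-out: laser plate cytometry counting ubiquitin(G76V)-GFP-expressing U2OS cells after 4 hr compound exposure at 37 °C. Titrations spanned 46 uM to 2.9 nM; 0% = basal, 100% = 10 uM MG-132; concentration-response curves fitted.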
# Epigenetic mod: epigenetic modulators derepressing GFP locus in mouse cells; mouse C127i GFP locus derepression, cytometry, 30 h; Potency, µM (doses to about 46.1 µM), for the others: at the highest dose GFP derepression (activation); 68,000 compounds, 0.09% hits; AID 597; also: % of control where 0% means no effect
#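 Locus derepression in mouse mammary C127i cells whose integrated CMV-GFP reporter is normally silent; GFP expression after 30 h compound treatment was quantified by counting fluorescent cells.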
# HBB splicing: modulators of hemoglobin beta chain splicing; HBB splicing reporter cell assay, activation; EGFP reporter with mutant IVS2-654 intron; response scale: normalised to 500 nM splice-correcting PNA; Potency, µM (titrated, usually from 46.1 µM), inactives show at the highest dose activation, most hits filed as activators; 65,000 compounds, 0.06% hits; AID 925; also: potency is read from the fitted curve at half-maximal effect; 0% is about no effect
#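 Compounds were applied for 2 days to HeLa EGFP-654 cells, 500/well in Optimem with 2% FCS. The reporter's EGFP is disrupted by mis-splicing of beta-globin intron IVS2-654. Readout: summed well GFP fluorescence from 488 nm laser scanning; reference was 500 nM antisense […] 654 PNA.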
# IkB sig inh: IkB pathway inhibition in ABC-DLBCL cells. ABC-DLBCL IkBa-CBG/CBR dual luciferase ratio, 4 h; response scale: scaled: untreated 0%, proteasome inhibitor 100%. Potency, µM (top dose mostly 57.1 µM), for the others: at the highest dose IkBa stabilization activation. 110,000 compounds, 0.04% hits. AID 445; active = well fitted curve in the direction sought with a large enough effect in the signal ratio, not every such curve was filed as active; inconclusive = small, poorly fitted or top-dose-only effect, or a change in a side signal; the % refers to the signal ratio;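 also: potency is read from the fitted curve at half-maximal effect; the direction sought is a rising ratio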
#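 Curves were fitted separately to fusion (green), unfused (red) and ratio luminescence, then classed by r2, magnitude and activity. Cells: OCI-Ly3, 4 h compound plus doxycycline at 37C; 10 uM MG-132 defined full response.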
# Hsp90 Hop PPI: changes Hsp90-Hop TPR2A binding signal, up or down | AlphaScreen TPR2A-His6 binding biotin-Hsp90 C-terminal peptide | Potency, µM (top dose mostly 57 µM), without a hit: at the top dose activity change, negative = inhibition | 71,000 compounds, 0.44% hits; active = well fitted curve in either direction with a large enough effect; inconclusive = small, poorly fitted or top-dose-only effect, or another doubt; also: potency is read from the fitted curve at half-maximal effect; % is scaled to controls: 0 for no effect and ±100 for the full control effect
# Hsp90-TPR2A inh: confirmation and counter-screen of Hsp90 TPR2A co-chaperone interaction disrupters; shares compounds with Hsp90 Hop PPI; AlphaScreen TPR2A-His6 / biotin-Hsp90 peptide binding; activity, negative = inhibition, % at 40 µM or 46 µM, hits read low; 45 compounds, 100% hits;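 active = compound lowering the Hsp90 and TPR2A binding signal, whether or not the linker counterscreen also flagged it as an artifact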
# Starred values were filed as active, the others as inactive; ? = inconclusive; nt = no result shown; + = active, no number; ! = repeats disagree; [ ] = remark or other dose. Unless noted, calls follow the shape of the dose curve; as a rule, active = well fitted curve in the direction sought with a large enough effect; inconclusive = small, poorly fitted or top-dose-only effect, or another doubt; inactive = no such curve, though single readings can be large; an effect the other way counts as inactive or inconclusive.
SMILES,Ub-GFP proteasome,Epigenetic mod,HBB splicing,IkB sig inh,Hsp90 Hop PPI,others
Cn1ncnc2c(=O)n(C)c(=O)nc1-2,-13.9%,4.0%,0.3%,?,0.794µM*,Hsp90-TPR2A inh=+
CN1CCc2cc3c(cc2[C@@H]1[C@H]1OC(=O)c2c1ccc1c2OCO1)OCO3,-0.4%,-2.3%[9.22 µM],nt,-0.2%[11.4 µM],-3.9%,
NC(=NCCC[C@@H](N)C(=O)O)N[N+](=O)[O-],-2.0%,0.0%,0.9%,9.7%,-4.8%,
COC(=O)[C@@H]1C[C@@H]1[C@@H](NP(=O)(c1ccccc1)c1ccccc1)c1ccccc1,nt,nt,0.4%,nt,-8.5%,
c1ccc2c(c1)[nH]c1cnccc12,nt,6.2%[20.6 µM],nt,nt,nt,
O=c1ccc2cc(O[C@@H]3O[C@@H](CO)[C@@H](O)[C@@H](O)[C@H]3O)c(O)cc2o1,10.6%,4.6%[9.22 µM],nt,2.4%[11.4 µM],-4.0%,
C/C=C(\C)C(=O)O[C@@H]1C(C)=C2[C@H]([C@@H]1OC(=O)CCCCCCC)[C@@](C)(OC(C)=O)C[C@@H](OC(=O)CCC)[C@@]1(O)[C@H]2OC(=O)[C@]1(C)O,-1.7%,-1.1%,1.0%,3.98µM*,-11.9%,
NC(N)=Nc1ccc2[nH]c3c(c2c1)C[C@]1(O)[C@@H]2Cc4ccc(O)c5c4[C@]1(CCN2CC1CC1)[C@H]3O5,1.6%,-0.1%,3.0%,-0.3%,-22.9%,
CC(C)C[C@H]1C(=O)N2CCC[C@@H]2[C@]2(O)O[C@](NC(=O)[C@H]3C=C4c5cccc6[nH]cc(c56)C[C@H]4N(C)C3)(C(C)C)C(=O)N12,-1.1%,-2.5%[9.22 µM],nt,1.7%[11.4 µM],?,
CN(C)c1ccc(N=Nc2ccccc2)cc1,nt,nt,-0.4%,?,12.6µM*,
CSC([N-]/N=C/c1cccc(C)n1)=[S]=[Cu].CS[C@H]([S-])[N-]/N=C/c1cccc(C)n1,5.5%[9.17 µM],0.2%[9.22 µM],3.5%[9.22 µM],?,3.16µM*,
CN(C)C(=S)SSC(=S)N(C)C,nt,nt,0.4%,6.31µM*,?,
C[C@@H]1[C@H]2C=C[C@@H]1[C@@H](c1c3ccc(=O)c(O)c-3oc3c(O)c(O)ccc13)[C@@H]2C(=O)O,-1.5%[9.17 µM],-3.4%[9.22 µM],3.7%[9.22 µM],-0.8%[11.4 µM],?,
O=C(CCCN1CCC2(CC1)C(=O)N(CCc1ccc(N=C=S)cc1)CN2c1ccccc1)c1ccc(F)cc1,2.4%,-1.2%,1.2%,6.1%,?,
CC(C)(C)C(=O)C1C(=O)c2ccccc2C1=O,nt,nt,15.8µM*,?,-5.2%,
COC1=C(C)C(=O)c2c(c(COC(N)=O)c3n2C[C@@H]2[C@@H]3N2C)C1=O (stereo not given in full),5.1%[9.17 µM],0.0%[9.22 µM],-1.1%[9.22 µM],3.16µM*,-4.2%[11 µM],
Cc1ccc(OP(=O)(Oc2ccc(C)cc2)Oc2ccc(C)cc2)cc1,nt,nt,-0.8%,-1.2%,15.8µM*,
Cc1c2ccncc2c(C)c2c1[nH]c1ccccc12,-4.8%[20.5 µM],12.6µM*!,12.6µM*,?,8.4%[26 µM],
O=c1[nH]c(=O)n(Cc2ccccc2)c(O)c1C=NCCCn1ccnc1,15.6%,0.0%,5.7%[1.84 µM],-0.5%,15.8µM*,
CC[C@H](CO)NC(=O)[C@@H]1C=C2c3cccc4c3c(cn4C)C[C@@H]2N(C)C1,3.9%,-2.2%,0.7%,-3.0%,-10.3%,
